Inconclusive results are not listed. Activity calls are given as the source filed them. The calls were made as follows, unless noted: active = hit-call score of the fitted dose curve at least 0.9, where 1 is the maximum; inactive = score below 0.9.
Legend:
[1] = biological target: Nucleoli Translocation, AR (gene 367) (UniProt P10275); assay: UPITT_HCI_U2OS_AR_TIF2_Nucleoli_Antagonist: University of Pittsburgh U2OS Androgen Receptor-Transcriptional Intermediary Factor 2 (AR-TIF2) Antagonism High Content Imaging Assay for Nucleoli Translocation (AID 2283997; active = hit-call score of the fitted dose curve at least 0.9, where 1 is the maximum)
Sequence of Nucleoli Translocation, AR (gene 367) (P10275 whole entry, looked up): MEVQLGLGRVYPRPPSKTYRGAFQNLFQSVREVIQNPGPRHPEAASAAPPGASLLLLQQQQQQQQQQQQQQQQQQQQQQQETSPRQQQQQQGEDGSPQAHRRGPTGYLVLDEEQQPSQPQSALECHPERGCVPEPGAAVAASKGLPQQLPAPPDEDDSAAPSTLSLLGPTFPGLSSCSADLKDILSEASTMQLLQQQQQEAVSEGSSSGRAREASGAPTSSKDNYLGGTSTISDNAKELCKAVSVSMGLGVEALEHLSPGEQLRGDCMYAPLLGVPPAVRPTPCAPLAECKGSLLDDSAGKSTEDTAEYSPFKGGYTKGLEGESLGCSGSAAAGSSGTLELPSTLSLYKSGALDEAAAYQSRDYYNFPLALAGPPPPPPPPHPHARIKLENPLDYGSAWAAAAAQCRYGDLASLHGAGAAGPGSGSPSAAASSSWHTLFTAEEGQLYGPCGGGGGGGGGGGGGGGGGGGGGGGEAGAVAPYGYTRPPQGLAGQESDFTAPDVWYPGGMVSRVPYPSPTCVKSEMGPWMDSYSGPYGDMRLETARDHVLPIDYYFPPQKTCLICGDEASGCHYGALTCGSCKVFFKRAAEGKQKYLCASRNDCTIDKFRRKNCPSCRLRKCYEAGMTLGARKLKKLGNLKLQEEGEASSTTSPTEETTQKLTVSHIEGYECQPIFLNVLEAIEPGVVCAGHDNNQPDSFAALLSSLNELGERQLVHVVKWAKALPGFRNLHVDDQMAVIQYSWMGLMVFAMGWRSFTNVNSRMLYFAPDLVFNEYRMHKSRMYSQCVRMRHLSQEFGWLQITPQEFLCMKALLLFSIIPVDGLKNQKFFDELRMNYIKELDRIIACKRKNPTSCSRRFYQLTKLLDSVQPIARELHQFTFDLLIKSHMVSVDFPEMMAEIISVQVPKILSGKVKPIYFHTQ
Summary of the method: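 An antagonist-mode imaging screen: engineered U2OS (AR-RFP, TIF2-GFP) exposed to 20 uM compound, 0.2% DMSO. Activity reflects nucleolar red fluorescence change relative to DHT baseline.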

[2] = TOX21_PR_LUC_Followup_Antagonist_viability: Viability Assessment in the Tox21 HEK293 Progesterone Receptor (PR) Antagonism Luciferase Follow-Up Assay (AID 2283940; active = hit-call score of the fitted dose curve at least 0.9, where 1 is the maximum)
Summary of the method: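 Viability counter-readout: cellular ATP measured by luciferase luminescence after 16 h compound exposure at 37C of HEK293-PR-A-luc cells, which had been cultured in charcoal-stripped serum and seeded 5 h beforehand.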

[3] = TOX21_PR_LUC_Followup_Agonist_viability: Viability Assessment in the Tox21 HEK293 Progesterone Receptor (PR) Agonism Luciferase Follow-Up Assay (AID 2283941; active = hit-call score of the fitted dose curve at least 0.9, where 1 is the maximum;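 also: loss of signal means cytotoxicity so actives lower viability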)
Summary of the method: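 Cytotoxicity counter-readout in the PR-A luciferase reporter line HEK293, with 16 h compound exposure at 37C after cells were cultured in charcoal-stripped serum. Cellular ATP quantified by CellTiter-Glo luminescence.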

[4] = biological target: Ratio of Nucleoli Translocation and Cytoplasm, AR (gene 367) (UniProt P10275); assay: UPITT_HCI_U2OS_AR_TIF2_Nucleoli_Cytoplasm_Ratio_Agonist: University of Pittsburgh U2OS Androgen Receptor-Transcriptional Intermediary Factor 2 (AR-TIF2) Agonism High Content Imaging Assay for Ratio of Nucleoli Translocation and Cytoplasm (AID 2284000; active = hit-call score of the fitted dose curve at least 0.9, where 1 is the maximum;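 also: hits raise the red nucleolar to cytoplasm ratio above vehicle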)
Sequence of Ratio of Nucleoli Translocation and Cytoplasm, AR (gene 367) (P10275 whole entry, looked up): as above
Summary of the method: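 Primary screen at 20 uM final (0.2% DMSO), then triplicate confirmation and dose-response from 0.195 to 50 uM final (0.5% DMSO). Cells: U2OS with AR-RFP and TIF2-GFP. Endpoint is the nucleoli/cytoplasm red-fluorescence ratio, gain-of-signal vs DMSO.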

[5] = CCTE_Shafer_MEA_acute_spike_number: CCTE's Neural Acute Assay for Total Number of Spikes, Shafer Lab (AID 2284008);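 as to AC50: curve fitted for decrease in spike count so AC50 reflects inhibitors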
Summary of the method: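 Primary rat cortical neurons on 16-electrode MEA wells; on DIV 13 or 15, 40-min baseline then 40-min recording with compound (0.03-40 uM) at 37 C. Spikes detected at 8x rms noise; percent change versus baseline, DMSO as negative control.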

[6] = CCTE_Shafer_MEA_acute_firing_rate_mean: CCTE's Neural Acute Assay for Mean Firing Rate, Shafer Lab (AID 2284009);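 also: analyzed for loss of signal so actives lower firing rate relative to DMSO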
Summary of the method: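 Spontaneous spiking of primary rat cortical networks, DIV 13/15, 37 C. Compound 0.03-40 uM, n ≥3 wells; 40 min baseline vs 40 min treated. Endpoint fitted in loss-of-signal direction against DMSO.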

[7] = CCTE_Harrill_HTTr_Viability_MCF7: CCTE's 6-hour Cell Viability Assessment for the High-Throughput Transcriptomics (HTTr) Platform, in MCF-7 cells cultured in DMEM + 10% fetal bovine serum, Harrill Lab (AID 2284010)
Summary of the method: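 Propidium iodide exclusion, imaged by high-content analysis, gauged viability after a six-hour exposure across eight concentrations. Cells were MCF-7 grown in DMEM with 10% fetal bovine serum; fits run in both directions against DMSO.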

[8] = CCTE_Harrill_HTTr_Apoptosis_MCF7: CCTE's 6-hour Apoptosis Assessment for the High-Throughput Transcriptomics (HTTr) Platform, in MCF-7 cells cultured in DMEM + 10% fetal bovine serum, Harrill Lab (AID 2284011)
Summary of the method: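 MCF-7 cells in DMEM + 10% fetal bovine serum were exposed to chemicals for 6 hours over an eight-point dilution series. Caspase-3/7 activation was imaged by high content imaging with CellEvent Caspase 3/7 Green; bidirectional fitting used DMSO as baseline.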

[9] = CCTE_Harrill_HTTr_CellCount_MCF7: CCTE's Cell Proliferation Assessment for the High-Throughput Transcriptomics (HTTr) Platform, Harrill Lab (AID 2284012; active = hit-call score of the fitted dose curve at least 0.9, where 1 is the maximum;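 also: cells exposed to compound for six hours; intended direction is loss of nuclei count meaning fewer cells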)
Summary of the method: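 Cell count from high-content imaging of Hoechst-labeled nuclei serves as viability/growth readout. Chemicals were applied to MCF-7 cells in eight concentrations for six hours, with fitting in both directions relative to DMSO.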

[10] = CCTE_Shafer_MEA_acute_burst_number: CCTE's Neural Acute Assay for Single-Electrode Bursts, Shafer Lab (AID 2284013)
Summary of the method: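 Burst totals were derived with adaptive spike detection (8x rms threshold) on filtered signals from rat cortical cultures; change relative to pre-treatment baseline after 40-min compound exposure (0.03-40 uM) was fitted in the negative direction against DMSO.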

[11] = biological target: Ratio of Nucleoli Translocation and Cytoplasm, AR (gene 367) (UniProt P10275); assay: UPITT_HCI_U2OS_AR_TIF2_Nucleoli_Cytoplasm_Ratio_Antagonist: University of Pittsburgh U2OS Androgen Receptor-Transcriptional Intermediary Factor 2 (AR-TIF2) Antagonism High Content Imaging Assay for Ratio of Nucleoli Translocation and Cytoplasm (AID 2283999; active = hit-call score of the fitted dose curve at least 0.9, where 1 is the maximum;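 also: antagonists lower the DHT-driven ratio of nucleolar to cytoplasmic red signal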)
Summary of the method: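 High-content imaging of red fluorescence ratio, nucleoli versus cytoplasm, in U2OS expressing AR-RFP and TIF2-GFP, fitted relative to DHT. Compounds tested once at 20 uM final, then 0.195 to 50 uM final in serial dilution.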

[12] = biological target: Thyroid hormone receptor alpha (Rattus norvegicus) + Thyroid hormone receptor beta (Rattus norvegicus) (UniProt P18113+P63059); assay: TOX21_TR_LUC_GH3_Agonist_Followup: Tox21 GH3 Thyroid Hormone Receptor Agonism Luciferase Follow-Up Assay (AID 2283939; active = hit-call score of the fitted dose curve at least 0.9, where 1 is the maximum)
Sequence of Thyroid hormone receptor alpha (Rattus norvegicus) + Thyroid hormone receptor beta (Rattus norvegicus) (P63059 whole entry, looked up): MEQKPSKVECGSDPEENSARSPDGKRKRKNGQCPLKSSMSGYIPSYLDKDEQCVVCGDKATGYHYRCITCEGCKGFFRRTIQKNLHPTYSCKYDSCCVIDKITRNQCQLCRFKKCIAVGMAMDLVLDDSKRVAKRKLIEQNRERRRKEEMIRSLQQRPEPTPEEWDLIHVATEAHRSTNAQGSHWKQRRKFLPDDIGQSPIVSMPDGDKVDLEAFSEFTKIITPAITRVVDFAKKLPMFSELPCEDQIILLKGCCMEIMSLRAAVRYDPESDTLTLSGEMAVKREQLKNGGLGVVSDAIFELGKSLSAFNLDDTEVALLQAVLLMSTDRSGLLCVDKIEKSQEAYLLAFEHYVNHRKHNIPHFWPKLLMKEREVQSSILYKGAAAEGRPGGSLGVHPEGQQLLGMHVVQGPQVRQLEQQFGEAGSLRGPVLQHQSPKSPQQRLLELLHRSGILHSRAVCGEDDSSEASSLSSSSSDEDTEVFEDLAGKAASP
Sequence of Thyroid hormone receptor alpha (Rattus norvegicus) + Thyroid hormone receptor beta (Rattus norvegicus) (P18113 whole entry, looked up): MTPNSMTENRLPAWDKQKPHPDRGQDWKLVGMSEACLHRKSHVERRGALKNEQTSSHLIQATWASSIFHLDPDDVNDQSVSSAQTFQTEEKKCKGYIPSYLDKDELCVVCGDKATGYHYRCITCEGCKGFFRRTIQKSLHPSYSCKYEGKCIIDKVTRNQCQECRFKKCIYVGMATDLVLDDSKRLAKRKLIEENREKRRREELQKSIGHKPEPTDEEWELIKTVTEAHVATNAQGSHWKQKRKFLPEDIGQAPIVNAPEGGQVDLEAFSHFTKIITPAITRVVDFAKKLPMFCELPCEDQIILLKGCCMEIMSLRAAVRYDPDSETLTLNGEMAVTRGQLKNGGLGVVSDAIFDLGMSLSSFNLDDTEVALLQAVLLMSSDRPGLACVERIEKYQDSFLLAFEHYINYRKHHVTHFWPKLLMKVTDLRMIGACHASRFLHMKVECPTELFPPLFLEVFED
Summary of the method: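 Agonist-mode confirmatory run: 15 concentrations (5 nM to 92 uM final) on GH3 rat pituitary cells, 24 h at 37C/5% CO2, T3 as positive control. Luminescence read with ONE-Glo after 30 min.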

THRA (gene 7067) = THRA (gene 7067) (UniProt P10827); assay: TOX21_TRA_COA_Agonist_Followup_ratio: Tox21 Thyroid Hormone Receptor alpha Agonism through Coactivator Recruitment Follow-Up Assay, Ratio (AID 2283948)
Sequence of THRA (gene 7067) (P10827 whole entry, looked up, the tested form may be a part): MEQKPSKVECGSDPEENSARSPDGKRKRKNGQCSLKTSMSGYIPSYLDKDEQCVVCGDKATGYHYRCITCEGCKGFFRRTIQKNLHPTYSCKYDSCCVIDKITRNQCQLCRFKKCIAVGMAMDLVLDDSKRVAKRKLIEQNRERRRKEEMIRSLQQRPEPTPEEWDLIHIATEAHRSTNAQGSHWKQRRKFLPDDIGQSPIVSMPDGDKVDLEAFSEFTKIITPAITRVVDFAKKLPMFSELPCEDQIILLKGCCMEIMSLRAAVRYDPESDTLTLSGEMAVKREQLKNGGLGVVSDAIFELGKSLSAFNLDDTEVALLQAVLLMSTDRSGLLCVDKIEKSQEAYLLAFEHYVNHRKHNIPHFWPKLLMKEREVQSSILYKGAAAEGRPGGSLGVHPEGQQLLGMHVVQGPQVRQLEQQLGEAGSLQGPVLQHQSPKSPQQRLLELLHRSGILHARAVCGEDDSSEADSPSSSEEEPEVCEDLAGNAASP
Summary of the method: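 Read-out is the 520/495 nm emission ratio (ex 340 nm), scaled between DMSO-only wells as 0% and T3 wells as 100%. It reflects fluorescein-SRC-2 peptide recruitment to GST-TRα LBD detected via terbium anti-GST antibody.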

THRB (gene 7068) [13] = biological target: THRB (gene 7068) (UniProt P10828); assay: TOX21_TRB_BLA_Agonist_Followup_ratio: Tox21 Thyroid Hormone Receptor beta Agonism Beta-lactamase (BLA) Follow-Up Assay, Ratio (AID 2283954; active = hit-call score of the fitted dose curve at least 0.9, where 1 is the maximum)
Sequence of THRB (gene 7068) (P10828 whole entry, looked up, the tested form may be a part): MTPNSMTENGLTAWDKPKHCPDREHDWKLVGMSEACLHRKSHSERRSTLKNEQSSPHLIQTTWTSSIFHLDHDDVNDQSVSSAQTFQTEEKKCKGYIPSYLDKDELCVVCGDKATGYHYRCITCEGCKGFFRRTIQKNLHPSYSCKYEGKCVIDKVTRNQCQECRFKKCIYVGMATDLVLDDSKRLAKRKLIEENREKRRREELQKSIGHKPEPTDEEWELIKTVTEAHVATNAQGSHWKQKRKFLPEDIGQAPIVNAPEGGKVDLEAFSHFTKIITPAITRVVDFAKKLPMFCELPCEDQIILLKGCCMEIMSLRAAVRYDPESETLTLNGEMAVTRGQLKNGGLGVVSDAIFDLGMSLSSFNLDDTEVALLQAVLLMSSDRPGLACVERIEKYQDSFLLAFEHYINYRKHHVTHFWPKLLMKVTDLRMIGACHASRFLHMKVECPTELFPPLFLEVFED
Summary of the method: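 Agonist mode: compounds (11-point, triplicate) incubated 18 h with HEK293T cells carrying GAL4-DBD/human TRβ-LBD and UAS-β-lactamase. Blue/green (460/530 nm) FRET ratio read after 2 h CCF4-AM loading; CellTiter-Glo viability run in the same plates.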

THRB (gene 7068) [14] = biological target: THRB (gene 7068) (UniProt P10828); assay: TOX21_TRB_COA_Agonist_Followup_ratio: Tox21 Thyroid Hormone Receptor beta Agonism through Coactivator Recruitment Follow-Up Assay, Ratio (AID 2283963)
Summary of the method: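 GST-TRb LBD 5.0 nM + 0.10% BSA + cpd; add fluorescein-SRC-2 200 nM / Tb anti-GST Ab 2 nM; TR-FRET ex 340, em 520:495; norm DMSO 0%, T3 100%.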

[15] = biological target: Retinoic acid receptor RXR-alpha (Homo sapiens) (UniProt P19793); assay: TOX21_TR_RXR_BLA_Agonist_Followup_ratio: Tox21 Thyroid Hormone Receptor beta Retinoid X Receptor alpha (RXRa) Agonism Beta-lactamase (BLA) Follow-Up Assay, Ratio (AID 2283968; active = hit-call score of the fitted dose curve at least 0.9, where 1 is the maximum)
Sequence of Retinoic acid receptor RXR-alpha (Homo sapiens) (P19793 whole entry, looked up): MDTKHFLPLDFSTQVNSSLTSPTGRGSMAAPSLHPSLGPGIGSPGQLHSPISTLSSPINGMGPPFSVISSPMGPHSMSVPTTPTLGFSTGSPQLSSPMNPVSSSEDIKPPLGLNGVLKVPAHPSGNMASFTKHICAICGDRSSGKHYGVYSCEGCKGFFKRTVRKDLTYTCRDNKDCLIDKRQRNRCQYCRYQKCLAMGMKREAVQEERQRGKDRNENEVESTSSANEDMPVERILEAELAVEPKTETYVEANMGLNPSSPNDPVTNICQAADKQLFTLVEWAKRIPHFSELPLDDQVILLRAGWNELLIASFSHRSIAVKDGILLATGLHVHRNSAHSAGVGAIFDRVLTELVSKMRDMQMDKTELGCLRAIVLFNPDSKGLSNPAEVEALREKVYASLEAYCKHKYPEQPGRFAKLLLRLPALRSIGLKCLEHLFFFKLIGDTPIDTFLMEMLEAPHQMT
Summary of the method: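 Agonist mode: compounds given to RXRa-bla HEK293T cells at 11 concentrations, triplicate, 16 h at 37C/5% CO2. Readout is the 460:530 nm blue/green ratio after 2 h substrate loading at room temperature; DMSO baseline, 9-cis retinoic acid control.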

[16] = TOX21_TR_RXR_BLA_Agonist_Followup_viability: Viability Assessment in the Tox21 Thyroid Hormone Receptor beta Retinoid X Receptor alpha (RXRa) Agonism Beta-lactamase (BLA) Follow-Up Assay (AID 2283970; active = hit-call score of the fitted dose curve at least 0.9, where 1 is the maximum)
Summary of the method: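 CellTiter-Glo ATP luciferase read-out of cell viability, multiplexed with the beta-lactamase reporter run. RXRa-bla HEK293T cells in charcoal-stripped serum medium were exposed 16 h at 37C; data fitted both directions relative to DMSO.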

Measured: AC50

C[Si](O[Si](C)(C)C)O[Si](C)(C)C
inactive: [1]

C[C@H]1C[C@H]2[C@@H]3CCC4=CC(=O)C=C[C@]4(C)[C@@]3(F)[C@@H](O)C[C@]2(C)[C@@]1(O)C(=O)COP(=O)(O)O
inactive: [2] | [3]

O=C(Oc1ccccc1)c1ccc(O)cc1
inactive: [3]

NCCCN1CCOCC1
inactive: [1] | [4]

COc1cc(C=O)ccc1OC(=O)C(C)C
inactive: [5] | [6] | [7] | [8] | [9] | [10]

C[C@]12CC[C@H]3[C@@H](CCC4=CC(=O)CC[C@@]43C)[C@@H]1CC[C@@H]2C(=O)CO
inactive: [2] | [3] | [7] | [8]

OC[C@H]1O[C@H](O[C@]2(CCl)O[C@H](CCl)[C@@H](O)[C@@H]2O)[C@H](O)[C@@H](O)[C@H]1Cl
inactive: [5] | [6] | [10]

CC(=O)[C@H]1CC[C@H]2[C@@H]3CC=C4C[C@@H](O)CC[C@]4(C)[C@H]3CC[C@]12C
inactive: [3] | [7] | [8]
active: [5] 7.9 nM | [6] 5.37 nM | [10] 14.4 nM

O=c1cc(-c2ccccc2)oc2cc(O)cc(O)c12
inactive: [2] | [3] | [1] | [11] | [4] | [7] | [8]

c1ccc2c(c1)c1cccc3ccc4cccc2c4c31
inactive: [1] | [11] | [4] | [7] | [8] | [9]

Cc1cccc(C)c1[N+](=O)[O-]
inactive: [12] | THRA (gene 7067) | THRB (gene 7068) [13] | THRB (gene 7068) [14] | [15] | [16]

BrC1CCC(Br)C(Br)CCC(Br)C(Br)CCC1Br (stereo not drawn)
active: [1] 43500 nM
inactive: [11] | [4] | [7] | [8] | [9]

CCCCC[Si](OCC)(OCC)OCC
inactive: [1] | [4]

Cc1cc(C2(c3cc(C)c(O)cc3C)OS(=O)(=O)c3ccccc32)c(C)cc1O
active: [10] 148 nM
inactive: [5] | [6] | [7] | [8] | [9]

C[C@H]1C[C@@H]2[C@H]([C@@H](O)C[C@@]3(C)[C@H]2CC[C@]3(O)C(=O)CO)[C@@]2(C)C=CC(=O)C=C12
active: [5] 3 nM | [6] 3 nM | [10] 3 nM
inactive: [7] | [8] | [9]

CC(C)(COC(=O)c1ccccc1)COC(=O)c1ccccc1
inactive: [5] | [6] | [10]

NCCNCCN
inactive: [5] | [6] | [10]

O=Nc1ccc(Nc2ccccc2)cc1
inactive: [4] | [7] | [8]
active: [1] 2560 nM | [11] 2510 nM

CCC/C=C/C=O
inactive: [1] | [11] | [4]

From PubChem BioAssay (EPA / NIEHS)
